Sampled rows, rich in hits. Any-hit rate of the full collection: about 2.6%.
Cardio protect = myocardial damage modulation in H9c2 cells. protection from H2O2 cell death, % at 20 µM. 0.63% of 360,000 active. H9c2 cardiomyocytes, H2O2 injury protection, ATPLite, 2 h. AID 588492;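 active = compounds giving at least 50% protection of heart cells from peroxide-induced death in the single-dose screen, raw or plate-pattern-corrected value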;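 note: 0% = DMSO wells with peroxide and 100% = DMSO wells without peroxide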
Gli-Sufu antag = blocks Gli-Sufu signaling in a luciferase reporter. 0.74% of 340,000 active. Sufu-KO-LIGHT fibroblasts, Gli luciferase reporter luminescence. inhibition, % at 5 µM;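 active = inhibition above about 55%, limit read from the data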;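 note: 0% = DMSO-treated cells and 100% = wells with medium but no cells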
Jurkat NFkB inh = lowers PMA/ionomycin-induced NF-kB signal in Jurkat cells. inhibition, % at 4 µM. AID 435003. PMA/ionomycin-induced NF-kB luciferase reporter, luminescence. 0.53% of 330,000 active; in the data active = inhibition above about 50%
697 NFkB inh = inhibitors of the PMA/ionomycin-induced NF-kB reporter in 697 B cells. AID 435022. inhibition, % at 4 µM. 0.33% of 330,000 active. 697 B-cell NF-kB luciferase reporter, 16 h; in the data active = inhibition above about 35%
TAG inh = reduces triacylglycerol accumulation in H9c2 cells; AID 651582; 0.66% of 230,000 active; inhibition, % at 12.5 µM; Nile Red lipid (TAG) fluorescence; cells loaded with 200 µM oleic acid;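 active = pattern-corrected inhibition of lipid staining of at least 50% with the nuclear-stain viability signal not falling by more than 50%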;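 note: 0% = DMSO wells and 100% = triacsin C control wells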
NR2F2 inh = NR2F2 (human) inhibition, primary screen; P24468; HEK293T NGFI-A luciferase reporter, luminescence; inhibition, % at 8.6 µM; 0.7% of 370,000 active; AID 686940;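 active = inhibition above a per-plate cutoff, mean inhibition of test wells between control levels plus 3 SD, cut at about 38% in these data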;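 note: cells cotransfected with COUP-TFII expression vector driving the NGFI-A reporter; 0% = median of COUP-TF2 test wells and 100% = reporter-only cells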
Target sequence (P24468 whole entry, looked up): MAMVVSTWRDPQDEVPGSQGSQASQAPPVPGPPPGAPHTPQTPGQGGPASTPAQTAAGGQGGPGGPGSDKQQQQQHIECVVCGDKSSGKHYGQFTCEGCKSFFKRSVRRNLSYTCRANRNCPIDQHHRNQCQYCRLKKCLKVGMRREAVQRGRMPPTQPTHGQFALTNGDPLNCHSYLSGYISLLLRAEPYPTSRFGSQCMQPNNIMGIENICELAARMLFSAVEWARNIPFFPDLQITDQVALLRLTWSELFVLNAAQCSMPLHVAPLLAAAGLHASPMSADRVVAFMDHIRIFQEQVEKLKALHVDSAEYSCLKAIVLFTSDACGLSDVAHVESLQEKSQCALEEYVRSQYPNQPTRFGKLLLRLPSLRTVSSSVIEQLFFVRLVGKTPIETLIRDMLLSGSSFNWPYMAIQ
697 NFkB conf = inhibitors of the PMA/ionomycin-induced NF-kB reporter in 697 B cells, retest; shares compounds with 697 NFkB inh; 697 B-cell NF-kB luciferase, 16 h; inhibition, % at 4 µM; 35% of 2,000 active; AID 449746; in the data active = inhibition mostly above about 28%, no sharp cut-off; inactive = mostly below about 22%
Numbers without * were called inactive; i = inactive; / = no result shown.

SMILES | Cardio protect | Gli-Sufu antag | Jurkat NFkB inh | 697 NFkB inh | TAG inh | NR2F2 inh | 697 NFkB conf
O=C(Nc1ccc2c(c1)CCCN2C(=O)c1ccccc1)c1ccccc1Br | 2.3 | -8.7 | -12.9 | -333.3 | / | -17.1 | -180.0
COC(=O)C1=C(C)N(C)C(=NCc2ccc(OC)cc2)NC1c1cccc(Cl)c1 (stereo not drawn) | / | / | / | / | / | 2.1 | /
Cc1cc(/C=C2\Cc3ccccc3C2=O)c(C)n1-c1ccccc1 | -29.8 | 16.0 | -23.6 | -309.5 | / | -18.2 | -193.2
Cc1ccc(NC(=O)C2CCCN(c3nnc(-n4cccc4)s3)C2)cc1C (stereo not drawn) | / | / | / | / | / | 8.6 | /
COC(=O)c1ccc(-c2nc3cc(Cl)c(N)cc3s2)cc1 | -30.5 | -67.3 | -138.1 | -258.1 | 3.1 | -51.9 | -83.0
ClCc1nnc(-c2ccccc2)o1 | -3.4 | 0.5 | 5.0 | 35.4* | 10.5 | -9.4 | 29.4*
CN(C)c1ccc(C(O)Cc2nc3ccccc3n2C)cc1 (stereo not drawn) | -6.1 | -22.1 | -107.4 | -269.2 | / | 19.4 | -289.4
N/C(=N\OC(=O)c1cccc(F)c1)c1ccccn1 | -14.3 | -68.0 | -112.8 | -165.6 | / | -15.8 | /
CCCCc1cc(=O)oc2cc(OCC(=O)N3CCOCC3)ccc12 | 0.4 | 31.5 | 12.9 | 9.8 | / | -0.4 | /
C=CCNc1nc(-c2c(C)nc3ncccn23)cs1 | -0.9 | 1.5 | -14.3 | -6.2 | / | 8.3 | /
O=C(Nc1ccc(OCCO)cc1)c1csc([C@@H]2O[C@H](CO)[C@H](O)[C@H](O)[C@H]2O)n1 | -2.0 | / | / | / | 2.1 | 2.3 | /
Cc1cc(C(=O)N/N=C/c2sc(N3CCOCC3)nc2-c2ccccc2)c(C)o1 | 21.5 | 22.2 | 18.9 | 40.4* | -0.4 | 4.7 | 13.0
O=S(=O)(c1cc(F)ccc1F)N1CCN(c2ccccn2)CC1 | 5.0 | 5.6 | 2.0 | 0.2 | / | 8.9 | /
CCOC(=O)/C=C(\C)Sc1cc(=O)oc2ccccc12 | 11.2 | -3.8 | -2.7 | 35.7* | 16.5 | -33.7 | 27.8*
Brc1ccccc1-n1nnc(-c2cnc3ccccc3c2)n1 | -9.5 | -62.5 | -149.8 | -305.7 | 12.2 | -39.8 | -320.8
CC/C(=N/Nc1ccc(Cl)cc1)c1cnnc(SC)n1 | 0.2 | 7.9 | -4.1 | 35.5* | / | 6.6 | 17.0
COc1cc(CNc2ccc(O)cc2)cc(Br)c1OCc1ccccc1F | -21.1 | 2.3 | 5.9 | 6.5 | / | / | /
O=C(N/N=C/c1sc(N2CCOCC2)nc1-c1ccccc1)c1ccccc1F | / | -1.0 | 5.6 | 40.0* | / | / | 21.1
COC(=O)CC1=C(c2ccc([N+](=O)[O-])cc2)CCC1=O | 1.9 | 7.1 | / | / | 1.5 | -2.1 | /
CCCC(c1c(C)n(C)n(-c2ccccc2)c1=O)c1c(C)n(C)n(-c2ccccc2)c1=O | 3.4 | -0.2 | -0.9 | 40.5* | -10.8 | 14.0 | -0.1
C=CCNC(=O)c1ccc(-c2nc(-c3ccccc3)cs2)cc1 | -7.2 | -68.9 | -53.7 | -278.5 | 13.5 | -11.8 | -145.3
Cc1ccc(C)c(Nc2nn3c(=O)c4ccc(C(=O)NCc5cccnc5)cc4nc3s2)c1 | 7.2 | 10.1 | 6.2 | 43.3* | / | -7.9 | 20.8
CCC(=O)NC(C)c1cc(Cl)c2cccnc2c1O (stereo not drawn) | 33.8 | 18.0 | -5.4 | -1.3 | 9.5 | -0.9 | /
COC(=O)[C@@]12OC[C@]34[C@H]([C@@H](O)[C@@H]1O)[C@@]1(C)C(=O)C(O[C@@H]5OC(CO)[C@@H](O)[C@@H](O)[C@@H]5O)=C[C@@H](C)[C@@H]1C[C@H]3OC(=O)[C@H](OC(=O)/C=C(\C)C(C)(C)OC(C)=O)[C@@H]24 (stereo partly drawn) | / | 5.5 | 27.8 | 44.4* | / | / | 80.2*
COc1ccccc1/C=C1\SC(=S)N(CCC(=O)Nc2nnc(C)s2)C1=O | 22.6 | -8.6 | 9.6 | 51.4* | / | 13.1 | 29.1*
COc1ccccc1/C=C/C(=O)/C=C/c1ccccc1O | -14.9 | 5.0 | / | / | / | 33.1 | /
CC(=O)Nc1ccc2nc(SCC(=O)O)sc2c1 | -7.2 | 5.2 | -9.0 | 35.9* | / | -8.7 | 7.4
COC(=O)C1=C(C)N(CCCC(=O)O)C(=O)NC1c1ccccc1OS(=O)(=O)c1ccccc1[N+](=O)[O-] (stereo not drawn) | 24.7 | 6.0 | 5.7 | 10.1 | 10.4 | 5.9 | /
CCOC(=O)N1CCN(C(=O)C[C@H]2C[C@@]3(C(=O)OC)C(=C[C@H](C(C)(C)C)O[C@@H]3C)N(Cc3ccco3)C2=O)CC1 | / | / | / | / | / | 17.2 | /
O=C(/C=C/Sc1ccccc1)c1ccc(Cl)cc1 | -20.7 | -23.8 | 12.7 | -104.5 | / | -0.6 | /
